Bioassay records: PubChem BioAssay, National Center for Advancing Translational Sciences (NCATS)
KB-V1 MDR tox = kills drug-selected multidrug resistant KB-V1 cells; KB-V1 MDR cells viability, CellTiter-Glo, 72 h; Potency, µM (titrated, usually from 46.1 µM), most hits filed as cytotoxic; 400,000 compounds, 3.4% hits; AID 1347076; also: % is scaled to controls: 0 for no effect and ±100 for the full control effect; nearly all actives have a fitted effect of over 60% in size
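Compound-treated KB-V1 multidrug-resistant cells, 72 h, 37 degrees C; viability by CellTiter-Glo. Fitted qHTS curves give the values.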
ATXN2 expr inh = inhibitors of ATXN2 expression; 360,000 compounds, 0.72% hits; HEK-293 ATXN2-luciferase reporter, luminescence, 24 h; Potency, µM (series often up to 57 µM), for the others: at the highest dose activity change, negative = inhibition, hits mostly inhibitors; also: % is scaled to controls: 0 for no effect and ±100 for the full control effect; nearly all actives have a fitted effect of over 55% in size
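qHTS (up to 57 uM final) was run with 24 h compound exposure of reporter cells at 37 °C. Each well was multiplexed: SteadyGlo luminescence measured ATXN2-luciferase expression after a fluorogenic Gly-Phe-AFC viability readout (25 uM final).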
HT1080-NT tox = kills 2HG-producing HT-1080-NT fibrosarcoma cells; HT-1080-NT fibrosarcoma viability, CellTiter-Glo ATP luminescence, 48 h; Potency, µM (top dose mostly 46.1 µM), without a hit: top-dose activity, negative = less viability, actives largely listed as cytotoxic; 360,000 compounds, 1.6% hits;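 also: NT is the 2HG producing partner of a matched IDH1 knockdown line; 0% = DMSO-treated cells and -100% = media-only wells without cells; nearly all actives have a fitted effect of over 55% in size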
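A 48-hour cytotoxicity screen used HT-1080-NT cells plated 2 hours before compound delivery. ATP-based CellTiter-Glo luminescence measured viability, normalized to DMSO and no-cell controls.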
S2 tox = cell viability loss in ATXN counter-screen; Potency, µM (series often up to 56.7 µM), hits mostly cytotoxic; S2 cells (HEK-293 line with an ATXN2-luciferase reporter) viability, CellTiter-Fluor protease fluorescence, 24 h; 400,000 compounds, 0.49% hits; also: nearly all actives have a fitted effect of over 40% in size
HT1080 IDH1KD tx = kills HT-1080 cells with IDH1 knockdown; HT-1080 IDH1 knockdown viability, ATP luminescence, 48 h; Potency, µM (top dose mostly 46.1 µM), without a hit: at the highest dose activity, negative = toxicity, hits mostly cytotoxic; 360,000 compounds, 2% hits; AID 686971;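 also: 0% = DMSO wells and -100% = cell-free medium wells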
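CellTiter-Glo luminescence after 48 h compound exposure at 37 degrees C of IDH1-knockdown HT-1080 cells in 5% FBS RPMI. %Activity scaled between DMSO wells and cell-free media wells, with curves fitted and assigned curve classes.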
KB-3-1 tox = KB-3-1 parental cell cytotoxicity; 400,000 compounds, 1.4% hits; KB-3-1 viability, CellTiter-Glo ATP luminescence, 72 h; Potency, µM (top dose mostly 46.1 µM), actives largely listed as cytotoxic; also: % is scaled to controls: 0 for no effect and ±100 for the full control effect; nearly all actives have a fitted effect of over 60% in size
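Viability of parental KB-3-1 cells, measured by CellTiter-Glo luminescence, followed a 72 h incubation at 37 °C with pinned compounds in phenol-red-free DMEM containing 10% FBS.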
Numbers without * were called inactive; i = inactive; ? = inconclusive; nt = no result shown; [ ] = remark or other dose. Most compounds without a hit are left out; they make up all but 6.2% or so of the library. Calls follow the shape of the dose curve; as a rule, active = well fitted curve in the direction sought with a large enough effect; inconclusive = small, poorly fitted or top-dose-only effect, or another doubt; inactive = no such curve, though single readings can be large; an effect the other way counts as inactive or inconclusive. Potency is read from the fitted curve at half-maximal effect.

SMILES	KB-V1 MDR tox	ATXN2 expr inh	HT1080-NT tox	S2 tox	HT1080 IDH1KD tx	KB-3-1 tox
O=C(C1CCCCC1)N1CCN(c2ccnc3cc(Cl)ccc23)CC1	?	18µM*	-9%	?	?	?
Cc1cc(Cl)ccc1OCC(=O)N/N=C/c1ccc(OC2OC(CO)C(O)C(O)C2O)cc1 (configuration not stated)	i	-17%	-14%	i	-16%	i
CCc1ccc2[nH]c3nc(N/N=C/c4cccc(O)c4)nnc3c2c1	i	0%	?	?	9.2µM*	?
CC(C)C[C@H](NC(=O)[C@@H](COC(C)(C)C)NC(=O)[C@H](Cc1ccc(O)cc1)NC(=O)[C@H](CO)NC(=O)[C@H](Cc1c[nH]c2ccccc12)NC(=O)[C@H](Cc1cnc[nH]1)NC(=O)[C@@H]1CCC(=O)N1)C(=O)N[C@@H](CCCN=C(N)N)C(=O)N1CCC[C@H]1C(=O)NNC(N)=O	nt	nt	nt	i	nt	nt
CCOC(=O)C1=C(CC)OC(N)=C(C#N)C1c1cccs1 (configuration not stated)	i	7%	?	i	22µM*	i
Cc1cc(F)ccc1S(=O)(=O)N1CCCOC1CNC(=O)C(=O)NCCc1c[nH]c2ccccc12 (configuration not stated)	3.3µM*	0%	-2%	i	-4%	?
CCOC(=O)N(C)c1c(CC)nc2c(OCc3cccc(Cl)c3)cccn12	i	?	-22%	?	-27%	i
O=C(CSc1nc2ccccc2n1Cc1cccc(F)c1)NCc1ccccc1	i	?	nt	?	nt	i
Cc1ccc(C(=O)C2C(=O)c3ccccc3C2=O)cc1	i	1%	-13%	i	0%	i
O=S(=O)(Nc1cccc(-n2cnnn2)c1)c1cc(Br)ccc1Br	5.8µM*	-16%	-20%	i	-25%	i
Cc1[nH]n(-c2ccccc2)c(=O)c1/C=N/n1c(C)nc2ccccc2c1=O	?	-13%	-5%	i	-8%	i
C#C[C@]1(O)CC[C@H]2[C@@H]3CCc4cc(OC5CCCC5)ccc4[C@H]3CC[C@@]21C	i	?	16µM*	32µM*	21µM*	?
COc1ccc(CN2CCOc3ccc(C(O)c4cccnc4)cc3C2)cc1O (configuration not stated)	nt	nt	nt	i	nt	nt
c1ccc(CCn2nnnc2C(c2cccnc2)N2CCN(c3ccccc3)CC2)cc1 (configuration not stated)	10µM*	0%	-6%	i	-3%	i
COc1ccc(CC2(CO)CCN(Cc3ccc(OC(F)(F)F)cc3)CC2)cc1	i	?	?	?	-21%	?
CC(=O)N1CCC[C@H]1C(=O)N1CCc2c(cnc(C)c2CNC(=O)/C=C/c2cccs2)C1	nt	nt	nt	i	nt	nt
COc1ccc(C(=O)N2CCCCC2c2cc(C(=O)Nc3cccc(C#N)c3)no2)cc1 (configuration not stated)	i	-3%	11%	i	0%	i
CCN(CC)c1ccc(NC(=O)CN2CCN(S(=O)(=O)c3ccc(C(C)C)cc3)CC2)cc1	i	-7%	nt	?	nt	i
CN(C)c1ccc(C2Nc3ccc4ccccc4c3C3=C2C(=O)CC(C)(C)C3)cc1Br (configuration not stated)	nt	-13%	nt	nt	nt	nt
CC(C)(C)NC(=O)C(c1ccccc1F)n1c(=O)c(-c2cc3ccccc3[nH]2)nc2ccccc21 (configuration not stated)	i	nt	-15%	nt	?	?
CCCOc1ccc(C(=O)NNC(=S)NC(=O)c2ccco2)cc1	i	?	?	i	23µM*	9.2µM*
COc1ccc(C2c3c(ncn(CCCO)c3=N)Oc3ccc4ccccc4c32)cc1 (configuration not stated)	i	?	21µM*	nt	21µM*	?
CCOc1ccc(NC(=O)c2ccc(F)c(S(=O)(=O)N3CCN(c4ccccn4)CC3)c2)cc1	2.3µM*	-4%	-18%	i	?	i
COc1ccc(NC(=O)c2c(F)cccc2F)cc1S(=O)(=O)Nc1ccc(Br)cc1	10µM*	-33%	-1%	?	-19%	i
COc1ccccc1N1CCN(S(=O)(=O)CCNC(=O)CCCc2ccccc2)CC1	?	-7%	-10%	?	-1%	i
Cc1ccc2[nH]c3c(=O)n(CC(=O)N4CCN(c5ccccc5F)CC4)ncc3c2c1	i	9%	nt	i	nt	i
